Records with an inconclusive call do not appear. Calls of active or inactive are those of the source. Unless noted, calls come from the whole dose curve; as a rule, active = well fitted curve in the direction sought with a large enough effect; inconclusive = small, poorly fitted or top-dose-only effect, or another doubt; inactive = no such curve, though single readings can be large; an effect the other way counts as inactive or inconclusive.
Columns and labels:
[1] = Validation qHTS assay for inhibitors of Activation Induced Cytidine Deaminase (AID): UDG Counterscreen signal (AID 1347427)
Method in brief: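 Counterscreen read of UDG activity (2 U/mL, 4/3x) in the FRET deamination format with AID (1 uM, 4/3x), DJC20/DJC23 substrates (250 nM, 4x), 4 h at room temperature. NaOH stop, fluorescence at 560 ex/665 em.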

[2] = target: Single-stranded DNA cytosine deaminase (Homo sapiens) (UniProt Q9GZX7); experiment: Validation qHTS assay for inhibitors of Activation Induced Cytidine Deaminase (AID): AID signal (AID 1347429)
Single-stranded DNA cytosine deaminase (Homo sapiens), sequence (Q9GZX7 whole entry, looked up): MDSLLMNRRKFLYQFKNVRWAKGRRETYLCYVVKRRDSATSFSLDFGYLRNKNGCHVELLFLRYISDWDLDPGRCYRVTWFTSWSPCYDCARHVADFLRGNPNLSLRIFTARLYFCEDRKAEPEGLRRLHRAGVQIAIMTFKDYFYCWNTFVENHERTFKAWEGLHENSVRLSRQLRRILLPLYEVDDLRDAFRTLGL
Method in brief: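 FRET deamination assay: 1 uM AID (4/3x stock) with UDG, compound up to 114 uM, then 250 nM DJC20/DJC23 substrate (4x stock) for 4 hr at room temperature. NaOH added, 30 min; fluorescence read 540/590 nm.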

[3] = Primary qHTS for inhibitors of La Crosse Virus (LACV) - induced cell death in SH-SY5Y cells (AID 1508616);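 note: top concentration of the series differs between compounds; higher means more rescue of cells from virus-induced death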
Method in brief: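 SH-SY5Y cells (6000/well) plated 24 h, then given compounds by pin transfer and LACV at 0.01 MOI for 6 days at 37C. Viability measured by ATPLite luminescence, normalized to infected DMSO and uninfected DMSO.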

[4] = Primary qHTS for Huh7 cytotoxicity: counterscreen for inhibitors of MERS-S pseudotyped particle cell entry (AID 1479147; calls by dose curve)
[5] = Primary qHTS for Vero E6 cytotoxicity: counterscreen for inhibitors of SARS-S pseudo-typed particle cell entry (AID 1479150; calls by dose curve)
[6] = Primary qHTS for inhibitors of MERS-S pseudo-typed particle cell entry (AID 1479149; calls by dose curve; note: nearly all actives have a fitted effect of over 60% in size)
[7] = Primary qHTS for inhibitors of SARS-S pseudo-typed particle cell entry (AID 1479145; calls by dose curve; note: nearly all actives have a fitted effect of over 45% in size)

Measured: Potency

c1ccc(CCCN2CCN(CCOC(c3ccccc3)c3ccccc3)CC2)cc1
inactive: [1] | [2]

NC(CCP(=O)(O)O)C(=O)O (configuration not stated)
inactive: [1] | [2] | [3]

CNCCc1ccc(O)c(O)c1
inactive: [1] | [2]

O=C(O)[C@@H]1CCN1
inactive: [1] | [2] | [3]

O=C(O)CC[N+](=O)[O-]
inactive: [1] | [2] | [3]

C=CCN1CC[C@]23CCCCC2[C@H]1Cc1ccc(O)cc13 (some centres not stated)
inactive: [1] | [2]

c1ccc2sc(C3(N4CCCCC4)CCCCC3)cc2c1
inactive: [1] | [2]

CC[C@@]1(O)C(=O)OCc2c1cc1n(c2=O)Cc2cc3ccccc3nc2-1
inactive: [1] | [2] | [3]

Cn1cnc(CCN)c1
inactive: [1] | [2] | [3]

CC(C)NC(C)Cc1ccc(I)cc1 (configuration not stated)
inactive: [1] | [2] | [4] | [5]

C#CCOC(=O)C1=CCCN(C)C1
inactive: [1] | [2] | [3]

NC1CC1c1ccccc1 (configuration not stated)
inactive: [1] | [2] | [3]

O=C(Cc1ccc(Cl)c(Cl)c1)N1CCCCC1CN1CCCC1 (configuration not stated)
inactive: [1] | [2] | [3]

NCCc1c[nH]c2ccc(O)cc12
inactive: [1] | [2] | [3]

CNCCc1c[nH]c2ccc(O)cc12
inactive: [1] | [2] | [3]

Oc1ccc2c3c1O[C@H]1c4[nH]c5c(c4C[C@@]4(O)[C@@H](C2)N(CC2CC2)CC[C@]314)C[C@@]1(O)[C@H]2Cc3ccc(O)c4c3[C@@]1(CCN2CC1CC1)[C@H]5O4
inactive: [1] | [2] | [3]

CN1C2CCC1CC(OC(=O)c1cc(Cl)cc(Cl)c1)C2 (configuration not stated)
inactive: [1] | [2] | [3]

C[C@]12N[C@H](Cc3ccccc31)c1ccccc12
inactive: [1] | [2] | [3]

NCc1cc(=O)[nH]o1
inactive: [1] | [2] | [3]

CC(=O)[C@H]1CCC2C3CC[C@H]4C[C@H](O)CC[C@]4(C)C3CC[C@@]21C (some centres not stated)
inactive: [1] | [2] | [3]

CS(=N)(=O)CC[C@H](N)C(=O)O (some centres not stated)
inactive: [1] | [2] | [3]

C/C=C(/C)C(=O)O[C@H]1C(C)=C2[C@H]([C@@H]1OC(=O)CCCCCCC)[C@@](C)(OC(C)=O)C[C@H](OC(=O)CCC)[C@@]1(O)[C@H]2OC(=O)[C@@]1(C)O
inactive: [1] | [2]

NC1CCc2cc(O)c(O)cc2C1 (configuration not stated)
inactive: [1] | [2]

Cc1c(C(=O)c2cccc3ccccc23)c2cccc3c2n1[C@H](CN1CCOCC1)CO3
inactive: [1] | [2]

CCCN1CCC[C@H](c2cccc(O)c2)C1
inactive: [1] | [2] | [3]

CN[C@@H]1C[C@@H](c2ccc(Cl)c(Cl)c2)c2ccccc21
inactive: [1] | [2] | [3]

NC(=NCCC[C@H](N)C(=O)O)N[N+](=O)[O-]
inactive: [1] | [2] | [3]

CCCN(CCC)C1CCc2ccc(O)cc2C1 (configuration not stated)
inactive: [1] | [2] | [3]

NC(CP(=O)(O)O)C(=O)O (configuration not stated)
inactive: [1] | [2] | [3]

CC(C)Oc1cccnc1N(C)C1CCN(Cc2ccccc2)CC1
inactive: [1] | [2] | [3]

C[C@@H](N)Cc1cnc[nH]1
inactive: [1] | [2] | [3]

C[C@]12CCC3C(CC[C@H]4C[C@H](O)CC[C@]34C)C1CC[C@@H]2C(=O)CO (some centres not stated)
inactive: [1] | [2] | [3]

c1ccc(C2(c3ccccc3)CC2C2=NCCN2)cc1 (configuration not stated)
not listed: [7]
inactive: all other assays above

NC(N)=NOCCC(N)C(=O)O (configuration not stated)
inactive: [1] | [2] | [3]

O=C(O)CC(O)C(=O)O (configuration not stated)
inactive: [7] | [4] | [6] | [5]

CN1CCN(c2c(F)cc3c(=O)c(C(=O)O)cn4c3c2OCN4C)CC1
inactive: [7] | [4] | [6] | [5]

O=C(O)CNC(=O)CNC(=O)CNC(=O)CSC(=O)c1ccccc1
inactive: [7] | [4] | [6] | [5]

CCCCCCCCCCC(CO)CCCCCCCC (configuration not stated)
inactive: [7] | [4] | [6] | [5]

CS(=O)(=O)c1ccc(C(=O)Nc2ccc(Cl)c(-c3ccccn3)c2)c(Cl)c1
inactive: [7] | [4] | [6] | [5]

C1CCC(NC2CCCCC2)CC1
inactive: [7] | [4] | [6] | [5]

O=C(O)c1ccccn1
inactive: [7] | [4] | [6] | [5]

CC(=O)Oc1ccccc1C(=O)O
inactive: [7] | [4] | [6] | [5]

COc1c(N2CCNC(C)C2)c(F)cc2c(=O)c(C(=O)O)cn(C3CC3)c12 (configuration not stated)
inactive: [7] | [4] | [6] | [5]

O=C1NS(=O)(=O)c2ccccc21
inactive: [7] | [4] | [6] | [5]

NC1=NC(=O)N2CC12 (configuration not stated)
inactive: [7] | [4] | [6] | [5]

CCC(C)(Oc1ccc(C2(c3ccc(OC(C)(CC)C(=O)O)cc3)CCCCC2)cc1)C(=O)O (configuration not stated)
inactive: [7] | [4] | [6] | [5]
